Results filed as inconclusive are left out. Entries that show only a call come without a potency. Calls of active or inactive are those of the source. Unless noted, calls follow the shape of the dose curve; as a rule, active = well fitted curve in the direction sought with a large enough effect in the repeat runs; inconclusive = weak or mixed curves; inactive = no such curve, though single readings can be large; an effect the other way counts as inactive or inconclusive.
What was measured:
[1] = qHTS assay to identify small molecule agonists of the vitamin D receptor (VDR) signaling pathway - cell viability counter screen (AID 743224); also: series mostly up to about 63 µM; nearly all actives have a fitted effect of over 50% in size
Procedure, shortened: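 VDR-bla cell line, quantitative HTS format; 16 h compound incubation (37C, 5% CO2); ATP-based CellTiter-Glo luminescence measured in the reporter assay wells.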

[2] = qHTS assay to identify small molecule antagonists of the vitamin D receptor (VDR) signaling pathway - cell viability counter screen (AID 743225); also: nearly all actives have a fitted effect of over 50% in size
Procedure, shortened: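 Viability counter screen run in the same wells as the beta-lactamase reporter assay: HEK 293T VDR-UAS-bla cells, 16 h compound exposure at 37C with 3 nM (final) 1-alpha,25-dihydroxyvitamin D3. CellTiter-Glo luminescence, 30 min, room temperature.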

[3] = qHTS assay to identify small molecule agonists of the NFkB signaling pathway (AID 1159509; active = well fitted curve in the direction sought with a large enough effect in the signal ratio in the repeat runs, not every such curve was filed as active; the % refers to the signal ratio; also: series mostly up to about 61 µM)
Procedure, shortened: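 NFkB-bla ME-180 cells with a beta-lactamase reporter under an NF-kB response element were plated overnight, treated with compounds in DMSO for 5 hr at 37 C, then loaded with FRET substrate for 1.5 hr at room temperature.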

[4] = qHTS assay to identify small molecule agonists of the NFkB signaling pathway - cell viability counter screen (AID 1159515; calls by dose curve; also: series mostly up to about 61 µM; nearly all actives have a fitted effect of over 55% in size)
Procedure, shortened: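 Viability in NFkB-bla ME-180 cells was measured by CellTiter-Glo luminescence, 30 min room temperature, in wells already treated 5 hr with compounds and read for reporter FRET.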

[5] = qHTS assay to identify small molecule agonists of the endoplasmic reticulum stress response signaling pathway (AID 1159516; active = well fitted activation curve with a large enough effect in the signal ratio in the repeat runs, not every such curve was filed as active; the % refers to the signal ratio)
Procedure, shortened: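 ER stress element reporter (bla) in HeLa. 1,500 cells/well, overnight attachment; 5 hr compound; 2 hr RT substrate; dual-emission fluorescence.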

[6] = qHTS assay to identify small molecule antagonists of the retinoid-related orphan receptor gamma (ROR-gamma) signaling pathway - cell viability counter screen (AID 1159520); also: nearly all actives have a fitted effect of over 50% in size
Procedure, shortened: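 Tet-on ROR gamma CHO cells were given compounds for 2 hr, then doxycycline hyclate at 1 uM final, and incubated 16 hr at 37 C. Viability was measured as ATP content by CellTiter-Glo luminescence.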

[7] = molecular target: Nuclear receptor ROR-gamma (Homo sapiens) (UniProt P51449); experiment: qHTS assay to identify small molecule antagonists of the retinoid-related orphan receptor gamma (ROR-gamma) signaling pathway (AID 1159521; also: nearly all actives have a fitted effect of over 50% in size; also: potency is read from the fitted curve at half-maximal effect)
Procedure, shortened: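 Luminescence readout (ONE-Glo, 30 min RT) after 16 h doxycycline induction; loss of signal scored as antagonism. CHO cells with TET-inducible RORγ and RORE-LUC reporter; compounds added 2 h before 1 uM final doxycycline.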

[8] = qHTS assay to identify small molecule agonists of the AP-1 signaling pathway - cell viability counter screen (AID 1159525; calls by dose curve; also: nearly all actives have a fitted effect of over 55% in size)
Procedure, shortened: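 AP-1-bla ME-180 cells in Opti-MEM with 0.5% dialyzed FBS, compound exposure 5 h at 37 C in 15-point titration. Viability read in the same wells as ATP content by CellTiter-Glo luminescence, normalised to tetra-n-octylammonium bromide and DMSO controls.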

[9] = qHTS assay to identify small molecule agonists of the AP-1 signaling pathway (AID 1159526; calls by dose curve)
[10] = qHTS assay to identify small molecule agonists of the endoplasmic reticulum stress response signaling pathway - cell viability counter screen (AID 1159517; calls by dose curve)
Procedure, shortened: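 Counter-screen wells were identical to the reporter wells. Cells were plated at 1,500 per well and dosed for 5 hr, then read for luminescence 30 min after CellTiter-Glo addition.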

Compound | Potency [1] | Potency [2] | outcome [3] | Potency [4] | outcome [5] | Potency [6] | Potency [7] | Potency [8] | outcome [9] | Potency [10]
CC(Cl)C(C)Cl (stereo unspecified) | inactive | inactive | inactive | inactive | inactive | inactive | inactive | inactive | inactive | 
Nc1nc(N)nc(N)n1 | inactive | inactive | inactive | inactive | inactive | inactive | inactive | inactive | inactive | 
ClCCCCBr | inactive | inactive | inactive | inactive | inactive | inactive | inactive | inactive | inactive | 
C[N+](C)(C)CCCl | inactive | inactive | inactive | inactive | inactive | inactive | inactive | inactive | inactive | 
CCCC(Cn1cncn1)c1ccc(Cl)cc1Cl (stereo unspecified) | inactive | inactive | inactive | inactive | inactive |  |  | inactive |  | inactive
Sc1ccccc1Cl | inactive | inactive | inactive | inactive | inactive | inactive | inactive | inactive | inactive | 
Nc1ccc([N+](=O)[O-])cc1[N+](=O)[O-] | inactive | inactive | inactive | inactive | inactive |  |  |  | inactive | inactive
COP(=S)(OC)Oc1ccc([N+](=O)[O-])cc1Cl | inactive | inactive | inactive | inactive | inactive | inactive | 43.3 µM (active) | inactive | inactive | 
CCCC(=O)Cl | inactive | inactive | inactive | inactive | inactive | inactive | inactive |  | inactive | 
ClP(Cl)(Cl)(Cl)Cl | inactive | inactive | inactive | inactive | inactive |  |  |  | inactive | inactive
NC(=O)CI | inactive |  | inactive | inactive | inactive |  |  | inactive |  | inactive
C=CCN1CC[C@]23c4c5ccc(O)c4O[C@H]2C(=O)CC[C@@]3(O)[C@H]1C5 | inactive | inactive | inactive | inactive | inactive | inactive | inactive | inactive | inactive | 
O=C1CN=C(c2ccccc2)c2cc(Cl)ccc2N1CC1CC1 | inactive | inactive | inactive | inactive | inactive | inactive | inactive |  | inactive | 
CC1CC(CC2CCC(N)C(C)C2)CCC1N (stereo unspecified) | inactive |  | inactive | inactive | inactive | inactive | inactive | inactive |  | 
COC(=O)c1cncn1C(C)c1ccccc1 (stereo unspecified) | inactive | inactive | inactive | inactive | inactive | inactive | inactive |  | inactive | 
